Screens (PubChem BioAssay)
Tau fibril ThT: inhibitors of human tau fibril formation, thioflavin T binding; P10636; recombinant tau K18 P301L, heparin-induced fibrillization, ThT fluorescence; Potency, µM (series often up to 57.4 µM), for the others: at the highest dose activity, negative = inhibition, hits mostly inhibitors; AID 1460; 2.1% of 270,000 active; note: potency is the fitted concentration of half-maximal effect; nearly all actives have a fitted effect of over 55% in size
Target sequence (P10636 561-689 P618L limits assumed): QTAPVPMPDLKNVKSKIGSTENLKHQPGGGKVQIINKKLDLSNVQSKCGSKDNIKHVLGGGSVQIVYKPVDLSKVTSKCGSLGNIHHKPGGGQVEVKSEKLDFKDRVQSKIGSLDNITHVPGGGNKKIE
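K18 P301L tau (15 uM + 0.24 uM Alexa 594-tagged), heparin 20 uM, NaOAc pH 7, 6 h 37 C; ThT 30 uM, 1 h RT, ex 450/em 510 nm.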
Sfp PPTase inh: blocks B. subtilis Sfp PPTase activity | Q9F4F7 | Biochemical Sfp PPTase activity, qHTS | Potency, µM, without a hit: largest response in the series, negative = inhibition, actives largely listed as inhibitors | 3.5% of 310,000 active;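 note: the enzyme is Sfp with the accession as filed and its product quenches rhodamine fluorescence; potency is the fitted concentration of half-maximal effect; 0% = enzyme reaction without inhibitor and -100% = no enzyme wells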
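After 15 min at room temperature with compound, 15 nM Sfp received 5 uM rhodamine-CoA plus 12.5 uM BHQ-2-ybbR (50 mM Hepes pH 7.6, 10 mM MgCl2). Rate came from the fluorescence difference over 30 min, ex 525/em 598 nm.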
G9a block: inhibitors of human histone lysine methyltransferase G9a | 8.8% of 350,000 active | G9a H3K9 monomethylation, AlphaScreen, 2 h | Potency, µM (titrated, usually from 102 µM), inactives show at the highest dose activity, negative = inhibition, actives largely listed as inhibitors | AID 504332 | Q96KQ7; note: potency is the fitted concentration of half-maximal effect; nearly all actives have a fitted effect of over 75% in size
Target sequence (Q96KQ7 913-1193 limits assumed): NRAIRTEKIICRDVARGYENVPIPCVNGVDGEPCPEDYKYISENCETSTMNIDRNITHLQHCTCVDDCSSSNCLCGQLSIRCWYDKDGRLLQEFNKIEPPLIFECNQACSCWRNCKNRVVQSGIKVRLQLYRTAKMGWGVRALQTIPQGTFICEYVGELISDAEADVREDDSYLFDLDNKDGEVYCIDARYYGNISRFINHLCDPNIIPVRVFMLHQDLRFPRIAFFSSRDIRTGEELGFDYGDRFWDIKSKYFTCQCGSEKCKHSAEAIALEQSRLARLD
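Signal arises when biotinylated H3K9 peptide, once monomethylated, bridges streptavidin donor and antibody-captured acceptor beads. Enzyme at 20 nM was preincubated 15 min with test compounds; peptide 500 nM and SAM 20 uM then reacted for 2 h.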
FBPA coupling cs: counter-screen for Giardia aldolase inhibitors: coupling enzyme system; coupling enzyme system counterscreen, AmpLite Red fluorescence; activity change, negative = inhibition, % at 58.2 µM, hits read low; 0.67% of 290,000 active; in the data active = activity change below about -30%
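Activity here indicates interference with the coupling reaction, not aldolase inhibition. Compounds at 57.5 uM final met coupling enzymes for 10 min at RT; substrate and AmpLite Red detection followed, with a 525/598 nm fluorescence read after 20 min.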
Tau FP inhib: inhibitors of human tau fibril formation. P10636. Potency, µM (series often up to 57.7 µM), inactives show at the top dose activity, negative = inhibition, hits mostly inhibitors. K18 P301L tau heparin fibrillization, Alexa594 FP, 6 h. 0.39% of 280,000 active; note: potency is the fitted concentration of half-maximal effect; nearly all actives have a fitted effect of over 55% in size
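FP of Alexa 594-tau after heparin (20 uM) induction. Substrate: human K18 P301L, 15 uM unlabeled, 0.24 uM labeled. Buffer 100 mM sodium acetate pH 7. 6 hr, 37 C.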
Tau fluor counter: counter-screen for tau fibril formation inhibitors; tau K18 P301L Alexa594 fluorescence, heparin fibrillization; Potency, µM (series often up to 57.7 µM), for the others: top-dose activity change, negative = decrease; 0.93% of 280,000 active; AID 1463; note: potency is the fitted concentration of half-maximal effect; nearly all actives have a fitted effect of over 55% in size
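Human tau K18 P301L (15 uM unlabeled, 0.24 uM Alexa 594-labeled) in 100 mM sodium acetate pH 7 with 20 uM heparin, 6 hr at 37 C. ThT 30 uM added, 1 hr ambient; Alexa 594 FP and total fluorescence read at 555/632 nm.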
* = called active by the depositor; ? = inconclusive; . = not tested or not shown; [ ] = remark or other dose. Only some compounds are listed: those with a hit (about 11% of all), similar ones and a draw of the others. Unless noted, calls come from the whole dose curve; as a rule, active = well fitted curve in the direction sought with a large enough effect; inconclusive = small, poorly fitted or top-dose-only effect, or another doubt; inactive = no such curve, though single readings can be large; an effect the other way counts as inactive or inconclusive. Unless noted, % is set by controls: 0 for no effect and ±100 for the full control effect.

SMILES	Tau fibril ThT	Sfp PPTase inh	G9a block	FBPA coupling cs	Tau FP inhib	Tau fluor counter
O=[N+]([O-])c1ccccc1N/N=C/c1c[nH]c2ccccc12	3.16µM*	6.9%	?	-6.2	-15.1%	3.55µM*[quencher]
CC1CCCN(C(=O)C2CC(=O)N(c3ccc(Cl)cc3)C2)C1 (centres undefined)	.	-7.1%	44.7µM*	2.6	.	.
COc1cc(C(=O)OCCCN=C2NS(=O)(=O)c3ccccc32)cc(OC)c1OC	-11.6%	3.0%	4.0%	-2.1	-16.9%	-16.0%
Cc1c(C(=O)N(C)C)c2ccc(Cl)cc2n1O	-2.2%	7.2%	3.16µM*	3.2	1.4%	-1.5%
COc1ccc(NS(=O)(=O)c2ccc(N3CCCC3)c(N)c2)cc1	.	-8.6%	14.1µM*	0.1	.	.
COc1cccc(CN(C(=O)c2oc3ccc(Br)cc3c2C)C2CCS(=O)(=O)C2)c1 (centres undefined)	-14.0%	.	-43.4%[59 µM]	.	-8.5%	-27.6%
COc1ccc(Nc2cc(C(=O)NCCCN(C)Cc3ccccc3)c3ccccc3n2)cc1OC	?	.	?	.	?	28.2µM*[quencher]
OCCCc1nc2n(n1)C(c1cccs1)C=C(c1ccccc1)N2 (centres undefined)	?	?	39.8µM*	1.6	1.8%	-18.0%
CCC(C)N(C(=O)CSc1ncnc2sccc12)C1CCS(=O)(=O)C1 (centres undefined)	.	.	1.1%[12.7 µM]	.	.	.
Cc1[nH]n(C(N)=S)c(=O)c1N=Nc1cccc([N+](=O)[O-])c1C	.	12.1%	56.2µM*	4.4	.	.
CCCCNC(C(=O)Nc1ccc([N+](=O)[O-])cc1Br)c1ccccc1 (centres undefined)	-5.3%	31.6µM*	2.24µM*	1.9	4.7%	2.0%
O=C(CN1CCCc2ccccc21)Nc1ccccc1[N+](=O)[O-]	-10.0%	7.3%	17.8µM*	-1.2	8.0%	-26.4%
COc1ccc(/C=C/C(=O)NCC(c2ccc(F)cc2)N2CCOCC2)cc1OC (centres undefined)	.	3.5%	79.4µM*	1.7	-4.6%	-18.8%
CCOC(=O)c1c(C(F)(F)C(F)(F)C(F)(F)C(F)(F)F)n[nH]c1C	0.9%	22.2%	?	-15.0	14.1µM*	4.5%
COc1ccc2c(c1)c(=O)oc1cc(O)ccc12	?	0.1%	0.4%[12.7 µM]	4.1	0.0%	-5.8%
CN(CC(=O)Nc1cccc(Cl)c1)S(=O)(=O)c1ccc2c(c1)n(C)c(=O)c(=O)n2C	.	1.7%	.	.	.	.
Cc1nc(N)c(C#N)c(-c2ccc3c(c2)OCO3)c1C	.	5.5%	17.4%[59 µM]	-0.9	.	.
Cc1ccc(S(=O)(=O)N2CCN(C(=O)CSc3nnc(C)c(=O)[nH]3)CC2)cc1	1.2%	-10.7%	56.2µM*	1.5	0.2%	3.2%
O=C(O)CN1CCN(Cc2ccc(F)cc2Cl)C1=O	?	6.9%	25.1µM*	-1.5	-12.1%	-15.4%
COC(=O)c1cnc(N2CCN(c3ccc(OC)cc3)CC2)c2ccccc12	11.2µM*	.	12.6µM*	.	-5.1%	?
O=C(Cn1cc(S(=O)(=O)c2ccccc2)c(=O)c2cc3c(cc21)OCO3)Nc1ccc(Cl)cc1	?	.	3.1%[59 µM]	.	-6.9%	-24.7%
O=C(Nc1ccc2nsnc2c1)N1CCCCCC1	-9.5%	0.8%	24.3%[12.7 µM]	-11.0	10.2%	0.2%
CCc1[nH]nc2c1C(c1cccnc1)C(C#N)=C(N)O2 (centres undefined)	-2.1%	2.9%	-3.9%[59 µM]	-0.3	0.3%	-2.0%
O=C(/C=C/c1c(Cl)cccc1Cl)N1CCOCC1	.	3.1%	.	0.5	.	.
Cc1ccc(C(=O)Nc2cccc(S(=O)(=O)N3CCOCC3)c2)cc1[N+](=O)[O-]	-8.6%	-3.9%	1.5%	-0.7	?	-24.8%
SMILES	Tau fibril ThT	Sfp PPTase inh	G9a block	FBPA coupling cs	Tau FP inhib	Tau fluor counter
COCCNC(=O)c1cn(C(C)c2ccccc2F)nn1 (centres undefined)	8.3%	22.6%	-2.4%[12.7 µM]	-0.1	0.6%	7.8%
Cc1ccnc(NS(=O)(=O)c2ccc(C(C)(C)C)cc2)c1	-8.7%	8.4%	8.6%	1.1	-6.3%	-6.2%
O=C(OCC1CCCO1)c1ccc2c(c1)N(Cc1ccccc1F)C(=O)c1ccccc1S2(=O)=O (centres undefined)	0.0%	.	-3.8%[59 µM]	.	1.8%	-23.1%
CCn1c(SCC(=O)NCC2CCCO2)nnc1-c1ccccc1OC (centres undefined)	.	.	24.0%[12.7 µM]	.	.	.
CCOC(=O)CC1=CC(C)(CC(=O)OCC)C(C#N)(C#N)C(N)=C1C#N (centres undefined)	28.2µM*	16.3%	-31.4%[12.7 µM]	-4.9	?	-25.8%
COc1ccc(-c2cn3cc(Cl)ccc3n2)cc1OC	?	-10.9%	79.4µM*	-32.1*	-1.5%	-21.9%
CCCCCCCCS(=O)c1sc2nc(C)cc(C)c2c1N (centres undefined)	?	44.7µM*	?	3.6	3.8%	-13.0%
COc1ccc(CC(=O)NNS(=O)(=O)c2ccc(F)cc2)cc1	.	16.9%	?	2.2	.	.
COc1ccc(S(=O)(=O)Nc2ccc(-n3cccc3)cc2)cc1	-0.7%	-14.6%	50.1µM*	-2.3	?	?
Cc1cccc(C)c1NC(=S)/C(=C(\[O-])c1cccs1)[n+]1ccccc1	-1.9%	?	7.94µM*	-10.3	-7.3%	-2.9%
O=C(O)CCn1cc(/C=C2/NC(=S)N(c3ccccc3)C2=O)c(-c2ccccc2)n1	-7.6%	11.5%	22.4µM*	7.5	0.7%	-11.2%
CC(=O)c1ccc(S(=O)(=O)N2CCC3(CC2)CC(=O)c2ccccc2O3)cc1	.	.	-11.8%[0.501 µM]	.	.	.
CC1=NN(c2ccccc2)C(=O)/C1=C/c1cn(C)c2ccccc12	2.82µM*	-10.7%	-47.7%	-2.4	7.9%	?
COc1nc(-c2cccc([N+](=O)[O-])c2)nc2ccccc12	-11.6%	13.1%	-30.1%	-0.1	-13.8%	-22.2%
O=C(/C=C/c1ccccc1)NC(=S)NNC(=O)c1ccco1	?	-6.1%	10µM*	2.0	0.6%	-13.3%
O=C(CSc1nc2c(oc3ccccc32)c(=O)n1-c1ccccc1)Nc1ccc(F)c(Cl)c1	-8.4%	.	-4.3%[59 µM]	.	-15.2%	-21.1%
O=C(/C=C/c1ccc(O)c(O)c1)c1ccccc1O	12.6µM*	-10.0%	12.6µM*	-7.3	?	?
NC(=O)C1CCCN(CC(=O)Nc2ccccc2C(=O)NC2CC2)C1 (centres undefined)	.	.	9.5%[12.7 µM]	.	.	.
Cc1cc(C(=O)CN2C(=O)NC3(CCCc4ccccc43)C2=O)c(C)n1Cc1cccs1 (centres undefined)	-3.1%	8.6%	2.6%[59 µM]	0.2	-6.1%	0.1%
Cc1ccc(C)c(N(C)S(=O)(=O)c2ccc3[nH]cc(C(=O)NC4CCCC4)c(=O)c3c2)c1	4.8%	.	2.2%[59 µM]	.	15.8µM*	?
